Drawing on PubChem BioAssay, this text covers composite z-score and z-score for 22 compounds.

Molecules are shown by their SMILES. Active and inactive are the calls of the source. Unless noted, the rule behind the calls is not given here.

Test [1] has as its system XIP peptide (Xip251-270) binding. Description: XIP fragment 251-270 binding compounds – biochemical, small-molecule microarray, fluorescence 635/667 nm, 0.1 µg/mL protein, primary screen (AID 1182). Conditions: fluorescent protein binding, 635 nm, higher = more signal, called active from +8 up or from −8 down.
A further test relates to XIP peptide (Xip251-270). Description: compounds binding XIP fragment 251-270 – biochemical, small-molecule microarray, fluorescence 635/667 nm, 0.5 µg/mL protein, primary screen (AID 1183). Conditions: fluorescence 635 nm, higher = more signal.
Test [2] can be described thus: blood-stage malaria parasite viability loss – strain 3D7, DAPI fluorescence, 100 nL, primary screen (AID 1184).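 Note: parasites grown inside human red blood cells in medium with human serum.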 As to conditions: P. falciparum 3D7 growth, 3 d, higher = more signal.
In test [3] the target is Homeobox protein Hox-A13 (Mus musculus) (UniProt Q62424). Nature of the test: disruptors of Hoxa13 oligonucleotide interaction – biochemical, fluorescence polarization, labeled oligonucleotide, primary screen (AID 1185). Conditions: Hoxa13:DNA binding, 15 min, higher = more signal, called active from +8 up or from −8 down. On the technique in general: Fluorescence polarisation rises when a labelled molecule tumbles more slowly, as on binding a larger partner.
Homeobox protein Hox-A13 (Mus musculus), sequence (Q62424 whole entry, looked up): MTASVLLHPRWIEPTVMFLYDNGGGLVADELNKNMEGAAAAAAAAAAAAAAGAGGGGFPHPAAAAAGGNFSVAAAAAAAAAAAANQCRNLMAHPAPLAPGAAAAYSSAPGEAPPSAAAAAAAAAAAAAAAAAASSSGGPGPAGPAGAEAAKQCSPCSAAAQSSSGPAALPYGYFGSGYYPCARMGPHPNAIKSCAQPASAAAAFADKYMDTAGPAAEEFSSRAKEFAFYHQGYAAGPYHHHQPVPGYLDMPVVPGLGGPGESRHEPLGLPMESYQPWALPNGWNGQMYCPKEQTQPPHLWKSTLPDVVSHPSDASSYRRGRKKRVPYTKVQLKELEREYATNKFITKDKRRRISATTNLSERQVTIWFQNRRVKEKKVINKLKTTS

Test [4] in a line: blockers of DNA damage checkpoint Chk1 activation – imaging, HeLa, hydroxyurea, phospho-Chk1 antibody, percent positive cells, primary screen (AID 1186). As to conditions: hydroxyurea-induced phospho-Chk1 immunofluorescence imaging, higher = more signal.
A short description of test [5]: blockers of DNA damage checkpoint Chk1 activation – imaging, HeLa, hydroxyurea, phospho-Chk1 nuclear intensity, primary screen (AID 1187). Conditions: hydroxyurea-induced phospho-Chk1 immunofluorescence imaging, higher = more signal.

For the compound `CO[C@H]1O[C@H](CO)[C@@H](OC(=O)Nc2ccc(Oc3ccccc3)cc2)[C@H](OC(=O)Nc2ccccc2-c2ccccc2)[C@@H]1OC(=O)Nc1ccccc1-c1ccccc1`, the composite z-score in test [1] was 0.356 (inactive); in the test with XIP peptide (Xip251-270) it was 0.759. Further, the z-score in test [2] was -2.39; in test [3] it was -1.71 (inactive); in test [4] it was -0.141 (inactive); in test [5] it was -0.148 (inactive).

Consider `Cc1c(NC(=O)/C(C#N)=C/C=C/c2ccc(N(C)C)cc2)c(=O)n(-c2ccccc2)n1C`, for which the composite z-score was 1.41 (inactive) in test [1] and 0.7 in the test with XIP peptide (Xip251-270). In addition, the z-score in test [2] was -0.46; in test [3], -13.8 (active); in test [4], 0.348 (inactive); in test [5], 0.996 (inactive).

For `CC(C)C(=C=CC[C@@H](O)c1ccccc1OCCO)C[C@@H](O)COCc1ccccc1`, the composite z-score in test [1] was 0.493 (inactive); in the test on XIP peptide (Xip251-270) it was 0.401. Moreover, the z-score in test [2] is -1.47; in test [3] it was -4.7 (inactive); in test [4], -0.476 (inactive); in test [5], 1.12 (inactive).

For `CN(C)CCCNC(=O)[C@@H]1c2ccccc2C(=O)N(Cc2ccc(OC(F)(F)F)cc2)[C@H]1c1ccc(CO)cc1`, the composite z-score in test [1] is 0.323 (inactive); with XIP peptide (Xip251-270), 0.721. Also, the z-score was -1.9 in test [2], -3.41 (inactive) in test [3], -0.234 (inactive) in test [4] and -0.296 (inactive) in test [5].

For the compound `O=C1O[C@@H](c2ccccc2)[C@@H](c2ccccc2)N2[C@@H](c3ccccc3OCCO)[C@]3(C(=O)Nc4ccc(C#CCCO)cc43)[C@@H](C(=O)Nc3nc4ccccc4s3)[C@H]12`, the composite z-score was 0.767 (inactive) in test [1] and 0.698 with XIP peptide (Xip251-270). In addition, the z-score in test [2] was -2.14; in test [3], -2.2 (inactive); in test [4], -0.0607 (inactive); in test [5], 0.0274 (inactive).

Take `Cc1ccc(S[C@]2(C(=O)NCC(F)(F)F)CC(=O)N(Cc3ccccc3)[C@@H]2c2ccc(CO)cc2)cc1`: the figures for the composite z-score (in test [1]; with XIP peptide (Xip251-270)) were 1.02 (inactive) and 0.5, respectively. The z-score is -1.57 in test [2], -3.77 (inactive) in test [3], -0.336 (inactive) in test [4] and -0.603 (inactive) in test [5].

In the case of `CCOC(=O)C[C@H]1[C@H](OC(=O)c2ccc(-c3ccccc3)cc2)[C@@H](NC(=O)c2ccc3ccccc3n2)c2cc(OCCCO)ccc2N1C(=O)c1ccccc1`, the composite z-score in test [1] is -0.0549 (inactive); in the test on XIP peptide (Xip251-270), 0.266. Besides, the z-score in test [2] is -1.1; in test [3], -2.05 (inactive); in test [4], 0.188 (inactive); in test [5], 0.16 (inactive).

Take `CCCN1C(=O)[C@]2(Cc3ccccc3)N=C(c3ccc(OCCCO)cc3)O[C@@H]2c2ccccc21`: the composite z-score in test [1] was -0.116 (inactive); in the test with XIP peptide (Xip251-270), 0.594. Further, the z-score is -2.26 in test [2], -4.81 (inactive) in test [3], -0.143 (inactive) in test [4] and 0.231 (inactive) in test [5].

In the case of `C=C(C(=O)CC[C@H](OC(C)=O)c1cccc(OCCO)c1)C(C)C`, the values for the composite z-score (in test [1]; with XIP peptide (Xip251-270)) were -0.252 (inactive) and 0.565, respectively. For the same compound, the z-score in test [2] is -1.96; in test [3], -4.74 (inactive); in test [4] it was 0.885 (inactive); in test [5], 0.41 (inactive).

On to `C=CCN1Cc2ccccc2C[C@@]2(N=C(c3ccc(OCCCO)cc3)O[C@H]2c2ccccc2)C1=O`, for which the composite z-score in test [1] was 0.247 (inactive); in the test with XIP peptide (Xip251-270), 0.691. For the same compound, the z-score in test [2] was -2.09; in test [3], -3.98 (inactive); in test [4], -0.468 (inactive); in test [5], -0.399 (inactive).

For `COC(=O)C(CC#Cc1ccc2c(c1)[C@]1(C(=O)N2)[C@H](C(=O)O)[C@H]2C(=O)O[C@H](c3ccccc3)[C@H](c3ccccc3)N2[C@@H]1c1ccccc1OCCO)C(=O)OC`, the values for the composite z-score (in test [1]; with XIP peptide (Xip251-270)) were 0.341 (inactive) and 0.853, respectively. Besides, the z-score in test [2] is -2.06; in test [3] it was -6.38 (inactive); in test [4], -0.244 (inactive); in test [5], -0.674 (inactive).

As to `CN(C)CCCNC(=O)[C@@H]1c2ccccc2C(=O)N(CC23CC4CC(CC(C4)C2)C3)[C@H]1c1ccc(CO)cc1`, the composite z-score in test [1] was 1.18 (inactive); in the test with XIP peptide (Xip251-270), 0.824. Further, the z-score in test [2] was -2.18; in test [3], 3.41 (inactive); in test [4], 0.595 (inactive); in test [5], 1.05 (inactive).

With `COc1ccc([Si](C)(C)[C@H]2[C@H](CCn3cc([C@H](O)c4ccccc4)nn3)O[C@@]3(C(=O)N(Cc4ccc(N5CCOC5=O)cc4)c4ccccc43)[C@@H]2C)cc1`, the composite z-score was -0.47 (inactive) in test [1] and 0.103 in the test on XIP peptide (Xip251-270). The z-score in test [2] is -2.29; in test [3], -2.28 (inactive); in test [4], -0.138 (inactive); in test [5], -0.0848 (inactive).

In the case of `COCCOC(=O)N1C(=O)[C@@]2(c3cc(C#CC4(O)CCCCCC4)ccc31)[C@H](C(=O)N1CCCCCCC1)[C@H]1C(=O)O[C@H](c3ccccc3)[C@H](c3ccccc3)N1[C@@H]2c1ccc(OCCO)cc1`, the values for the composite z-score (in test [1]; in the test with XIP peptide (Xip251-270)) were 1.72 (inactive) and 0.838, respectively. In addition, the z-score was -2.3 in test [2], -15.8 (active) in test [3], 0.331 (inactive) in test [4] and 0.805 (inactive) in test [5].

Regarding `CN1C2C=C(CCCO)C(C3C(=O)N(C(N)=O)C(=O)C32)C1c1cccs1` (configuration not stated), the composite z-score is 0.0931 (inactive) in test [1] and -0.301 in the test on XIP peptide (Xip251-270). Further, the z-score in test [2] is -0.29; in test [3], -8.5 (active); in test [4], -0.443 (inactive); in test [5], 0.133 (inactive).

Turning to `CN(C)C(=O)[C@]1(CCC(=O)OC(C)(C)C)N=C(c2ccc(OCCCO)cc2)O[C@@H]1c1ccccc1`, the figures for the composite z-score (in test [1]; in the test on XIP peptide (Xip251-270)) were 0.454 (inactive) and 0.116, respectively. The z-score in test [2] was 0.201; in test [3], -5.58 (inactive); in test [4] it was -0.0091 (inactive); in test [5] it was 0.277 (inactive).

For the compound `CCCCC(=C=CC[C@@H](O)c1ccc(OCCO)cc1)C[C@@H](O)COCc1ccccc1`, the results for the composite z-score (in test [1]; in the test on XIP peptide (Xip251-270)) were 0.117 (inactive) and 0.408, respectively. Also, the z-score was -2.73 in test [2], -4.47 (inactive) in test [3], -0.263 (inactive) in test [4] and 0.737 (inactive) in test [5].

For `O=c1cccc(-c2ccc(C(F)(F)F)cc2)o1`, the composite z-score is 0.338 (inactive) in test [1] and -0.256 in the test with XIP peptide (Xip251-270). The z-score in test [2] was 1.39; in test [3], -1.7 (inactive); in test [4], 0.264 (inactive); in test [5], 0.197 (inactive).

On to `NC(=O)NCC#Cc1ccc2c(c1)[C@]1(C(=O)N2)[C@H](C(=O)O)[C@H]2C(=O)O[C@H](c3ccccc3)[C@H](c3ccccc3)N2[C@@H]1c1ccccc1OCCO`, for which the composite z-score in test [1] was 0.638 (inactive); with XIP peptide (Xip251-270), 0.823. Also, the z-score in test [2] is 0.828; in test [3], -5.72 (inactive); in test [4], -0.0005 (inactive); in test [5], 0.287 (inactive).

Regarding `COC(=O)C[C@H]1O[C@]2(C(=O)N(C)c3ccccc32)[C@@H](C)[C@@H]1[Si](C)(C)c1ccc(C)cc1`, the values for the composite z-score (in test [1]; in the test with XIP peptide (Xip251-270)) were 0.611 (inactive) and 0.336, respectively. Moreover, the z-score in test [2] is -2.09; in test [3] it was -5.95 (inactive); in test [4] it was 0.0207 (inactive); in test [5], 0.0333 (inactive).

In the case of `C=CC[C@@H](OC(=O)Nc1ccc(OC)cc1)c1ccc(OCCO)cc1`, the composite z-score was 0.456 (inactive) in test [1] and -0.543 in the test on XIP peptide (Xip251-270). Also, the z-score was 0.663 in test [2], -5.86 (inactive) in test [3], -0.867 (inactive) in test [4] and -0.431 (inactive) in test [5].

For the compound `C#CCNC(=O)[C@H](Cc1ccccc1)NC(=O)[C@@H](N=[N+]=[N-])C(C)C`, the figures for the composite z-score (in test [1]; with XIP peptide (Xip251-270)) were 0.056 (inactive) and 0.262, respectively. In addition, the z-score in test [2] is -0.765; in test [3] it was -0.747 (inactive); in test [4] it was 0.744 (inactive); in test [5] it was 0.815 (inactive).
